From PubChem BioAssay AID1611 (NINDS Approved Drug Screening Program, 2009)

Test: HSE-luciferase reporter activators – cell-based (AID 1611)
Settings: human cells, HSE-luciferase heat shock reporter; stronger effect = higher value

Structure (SMILES) | fold change
CC/C(=C(\c1ccccc1)c1ccc(OCCN(C)C)cc1)c1ccccc1 | 0.77
CCOC(=O)C(Cc1ccc(O)cc1)NC(C)=O (stereo not given) | 0.71
N[C@@H]1[C@@H](O)[C@H](O)[C@@H](CO)O[C@H]1O | 1.15
CCCCOc1ccc(CC(=O)NO)cc1 | 0.79
CC(=O)Nc1ccccc1 | 0.93
OCc1ccccc1O[C@@H]1O[C@H](CO)[C@@H](O)[C@H](O)[C@H]1O | 1.04
Cc1onc(-c2ccccc2)c1C(=O)NC1C(=O)N2[C@@H]1SC(C)(C)[C@@H]2C(=O)O (stereo not given in full) | 1.85
CC(C)NCC(O)COc1cccc2ccccc12 (stereo not given) | 0.95
CC(Cc1ccc(O)c(O)c1)(NN)C(=O)O (stereo not given) | 1.02
Cc1ccc(/C(=C\CN2CCCC2)c2ccccn2)cc1 | 0.61
Cn1c(=O)c2[nH]cnc2n(C)c1=O | 1.18
O=C1c2ccc(O)c(O)c2C(=O)c2c(O)ccc(O)c21 | 0.67
O=C(OCc1ccccc1)c1ccccc1 | 0.75
CC(=O)Nc1nnc(S(N)(=O)=O)s1 | 0.33
CCN1CCCC(OC(=O)C(c2ccccc2)c2ccccc2)C1 (stereo not given) | 0.74
COC(=O)C(N)CS (stereo not given) | 0.85
CCc1cc(C(N)=S)ccn1 | 0.94
CCCCCCOc1ccccc1C(N)=O | 0.59
Cc1cccc(Nc2ccccc2C(=O)O)c1C | 1.2
OC[C@H]1O[C@@H](O[C@@H]2[C@@H](CO)O[C@](O)(CO)[C@H]2O)[C@H](O)[C@@H](O)[C@H]1O | 0.82

Structure (SMILES) | fold change
CCc1cccc2c3c([nH]c12)C(CC)(CC(=O)O)OCC3 (stereo not given) | 1.02
C[N+](C)(C)CCO | 0.93
COc1ccc2c(c1)c(CC(=O)O)c(C)n2C(=O)c1ccc(Cl)cc1 | 0.9
CCN(CC)CCOC(=O)C1(C2CCCCC2)CCCCC1 | 0.64
CC(=O)NS(=O)(=O)c1ccc(N)cc1 | 0.98
CCCc1ncc(C[n+]2ccccc2C)c(N)n1 | 1.19
CN1CCc2cccc3c2C1Cc1ccc(O)c(O)c1-3 (stereo not given) | 0.71
CC1(C)O[C@@H]2CC3C4C[C@H](F)C5=CC(=O)CC[C@]5(C)C4[C@@H](O)C[C@]3(C)[C@]2(C(=O)CO)O1 (stereo not given in full) | 1.35
CC(C)Oc1ccc2c(=O)cc(-c3ccccc3)oc2c1 | 1.28
CN(C)C(=O)C(CCN1CCC(O)(c2ccc(Cl)cc2)CC1)(c1ccccc1)c1ccccc1 | 1.52
COC1=CC(=O)C[C@@H](C)[C@]12Oc1c(Cl)c(OC)cc(OC)c1C2=O | 0.94
CCCOc1ccc2nc(NC(=O)OC)[nH]c2c1 | 1.26
CCN1CCN(C(=O)NC(C(=O)NC2C(=O)N3C(C(=O)O)=C(CSc4nnnn4C)CSC23)c2ccc(O)cc2)C(=O)C1=O (stereo not given) | 0.74
COc1cccc(OC)c1C(=O)N[C@@H]1C(=O)N2[C@@H]1SC(C)(C)[C@@H]2C(=O)O | 0.82
CCN(CC)CCOC(=O)c1ccc(N)cc1 | 0.94
Cc1ccccc1OCC(O)CO (stereo not given) | 0.73
Cn1nnnc1SCC1=C(C(=O)O)N2C(=O)C(NC(=O)C(O)c3ccccc3)C2SC1 (stereo not given) | 1.15
CC1=CC(=O)c2ccccc2C1=O | 0.86
CC[C@H]1OC(=O)[C@H](C)[C@@H](O[C@H]2C[C@@](C)(OC)[C@@H](O)[C@H](C)O2)[C@H](C)[C@@H](O[C@@H]2O[C@H](C)C[C@H](N(C)C)[C@H]2O)[C@](C)(O)C[C@@H](C)CN(C)[C@H](C)[C@@H](O)[C@]1(C)O | 293
CC(COc1ccccc1)NC(C)[C@H](O)c1ccc(O)cc1 (stereo not given in full) | 5.01
